Assay results published in PubChem BioAssay (NCATS).
Results filed as inconclusive are left out. Active and inactive are the calls of the source. Unless noted, calls come from the whole dose curve; as a rule, active = well fitted inhibition curve with a large enough effect; inconclusive = small, poorly fitted or top-dose-only effect; inactive = flat fitted curve, though single readings scatter.

Experiments:
[1] = qHTS for identification of novel therapeutic agents for treatment of microphthalmiaassociated transcription factor (MiT) renal cell carcinoma (RCC) (AID 1963991; calls by dose curve); conditions: CellTiter-Glo, 48 h; for Potency: active = Z-AUC below -0.8 in all three lines; for z-score: stronger effect = lower value
Method in brief: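 Three TFE3-fusion RCC lines (UOK109, UOK124, UOK145), 500 cells/well in complete medium, were treated with MIPE 4.0 compounds for 48 hours at 37 C. Viability was by CellTiter-Glo luminescence, normalized to DMSO (100%) and empty wells (0%); curves fitted over 11 concentrations.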

[2] = qHTS profiling for inhibitors of Plasmodium falciparum proliferation (AID 504749); note: nearly all actives have a fitted effect of over 60% in size;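 for activity, negative = inhibition: 0% = DMSO vehicle and full inhibition = artemisinin control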; conditions: P. falciparum in erythrocytes, SYBR Green DNA, 72 h
Method in brief: (§1)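 P. falciparum-infected erythrocytes (0.3% parasitemia, 2.5% hematocrit final) were exposed to compounds for 72 h at 37 C in 5% CO2, then lysed with SYBR Green buffer overnight at room temperature; parasite DNA fluorescence was normalized to artemisinin and DMSO controls.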

[3] = tested on: 3D7; assay: as above; conditions: P. falciparum in erythrocytes, SYBR Green DNA, 72 h; series mostly up to 28.7 µM
Method in brief: as §1

[4] = tested on: 7G8; assay: as above; conditions: P. falciparum in erythrocytes, SYBR Green DNA, 72 h; series mostly up to 28.7 µM
Method in brief: as §1

[5] = tested on: AA1029; assay: as above; conditions: P. falciparum in erythrocytes, SYBR Green DNA, 72 h; series mostly up to 28.7 µM
Method in brief: as §1

[6] = tested on: AS120; assay: as above; conditions: P. falciparum in erythrocytes, SYBR Green DNA, 72 h; series mostly up to 28.7 µM
Method in brief: as §1

[7] = tested on: ATS189; assay: as above; conditions: P. falciparum in erythrocytes, SYBR Green DNA, 72 h; series mostly up to 28.7 µM
Method in brief: as §1

[8] = tested on: ATS95; assay: as above; conditions: P. falciparum in erythrocytes, SYBR Green DNA, 72 h; series mostly up to 28.7 µM
Method in brief: as §1

[9] = tested on: CP185; assay: as above; conditions: P. falciparum in erythrocytes, SYBR Green DNA, 72 h; series mostly up to 28.7 µM
Method in brief: as §1

[10] = tested on: C2A; assay: as above; conditions: P. falciparum in erythrocytes, SYBR Green DNA, 72 h; series mostly up to 28.7 µM
Method in brief: as §1

[11] = TFE3-RCC UOK109 viability, measured here: UOK109 Z-AUC
[12] = TFE3-RCC viability, measured here: UOK124 Z-AUC
[13] = TFE3-RCC viability, measured here: UOK145 Z-AUC
[14] = at 28.7 µM (top of the series), parasite line A
[15] = at 28.7 µM (top of the series), parasite line B
[16] = at 12.8 µM (top of the series), parasite line A
[17] = at 12.8 µM (top of the series), parasite line B
Potency is the fitted concentration of half-maximal effect.

Structure (SMILES) | Potency ([1]; TFE3-RCC UOK109 viability) | z-score [1, 11] | z-score [1, 12] | z-score [1, 13] | activity, negative = inhibition [2, 14] | activity, negative = inhibition [2, 15] | Potency [3] | Potency [4] | Potency [5] | Potency [6] | Potency [7] | Potency [8] | Potency [9] | Potency ([2]; parasite line A) | Potency ([2]; parasite line B) | Potency [10] | activity, negative = inhibition [2, 16] | activity, negative = inhibition [2, 17]
COC(=O)Nc1nc2ccc(C(=O)c3cccs3)cc2[nH]1 | 0.00833 µM (active) | -2.2 | -3.02 | -1.81 | -6.79% (inactive) | 11.2% (inactive) | inactive | inactive | inactive | inactive | inactive | inactive | inactive | – | – | – | – | –
O=C1c2c(O)ccc(O)c2C(=O)c2c(NCCNCCO)ccc(NCCNCCO)c21 | 1.05 µM (active) | -2.02 | -1.52 | -2.08 | – | – | 2 µM (active) | 1.26 µM (active) | 2.51 µM (active) | 2.24 µM (active) | 2.82 µM (active) | 2.24 µM (active) | 3.16 µM (active) | 3.16 µM (active) | 3.16 µM (active) | 3.16 µM (active) | – | –
CS(=O)(=O)Nc1ccc([N+](=O)[O-])cc1Oc1ccccc1 | – | 1.08 | 0.234 | 0.487 | – | – | inactive | inactive | inactive | inactive | inactive | inactive | inactive | – | – | inactive | 15.2% (inactive) | 9.68% (inactive)
COc1ccccc1OCC(O)CN1CCN(CC(=O)Nc2c(C)cccc2C)CC1 (stereo not drawn) | – | 0.18 | 0.373 | -0.0249 | 2.52% (inactive) | -6.5% (inactive) | inactive | inactive | inactive | inactive | inactive | inactive | inactive | – | – | inactive | – | –
CC[C@@]1(O)C(=O)OCc2c1cc1n(c2=O)Cc2cc3c(CN(C)C)c(O)ccc3nc2-1 | 5.9 µM (active) | -0.963 | -2.75 | -1.63 | – | – | 5.62 µM (active) | – | 7.08 µM (active) | 3.55 µM (active) | – | 3.16 µM (active) | – | 3.55 µM (active) | 7.08 µM (active) | 8.91 µM (active) | – | –
COc1ccc(C2CNC(=O)C2)cc1OC1CCCC1 (stereo not drawn) | – | 0.4 | 0.743 | 0.539 | – | – | – | – | – | – | – | – | – | – | – | – | – | –
CCC1(C)CC(=O)NC1=O (stereo not drawn) | – | 0.867 | 0.609 | 0.715 | – | – | – | – | – | – | – | – | – | – | – | – | – | –
NCCCCCC(=O)O | – | 0.855 | 0.487 | 0.828 | – | – | inactive | inactive | inactive | inactive | inactive | inactive | inactive | – | – | inactive | 3.43% (inactive) | 5.54% (inactive)
Cc1ccccc1N1C(=O)c2cc(S(N)(=O)=O)c(Cl)cc2NC1C (stereo not drawn) | – | 0.956 | 0.478 | -0.147 | – | – | – | – | – | – | – | – | – | – | – | – | – | –
CCc1cccc2c3c([nH]c12)C(CC)(CC(=O)O)OCC3 (stereo not drawn) | – | 0.838 | 0.432 | 0.577 | – | – | – | – | – | – | – | – | – | – | – | – | – | –
NC(=O)OCC(COC(N)=O)c1ccccc1 | – | 0.961 | 0.566 | -0.0858 | 12.4% (inactive) | 14.7% (inactive) | inactive | inactive | inactive | inactive | inactive | inactive | inactive | – | – | inactive | – | –
CC(C)Cc1ccc(C(C)C(=O)O)cc1 (stereo not drawn) | – | 0.767 | 0.849 | 0.507 | 5.92% (inactive) | 6.46% (inactive) | inactive | inactive | inactive | inactive | inactive | inactive | inactive | – | – | inactive | – | –
Nc1c2c(nc3ccccc13)CCCC2 | – | 1.01 | 0.33 | 1.46 | – | – | – | – | – | – | – | – | – | – | – | inactive | – | –
CN1CCN2c3ccccc3Cc3ccccc3C2C1 (stereo not drawn) | – | – | – | – | 6.93% (inactive) | 3.33% (inactive) | inactive | inactive | inactive | inactive | inactive | inactive | inactive | – | – | inactive | – | –
O=C1N(c2ccccc2)c2ccccc2C1(Cc1ccncc1)Cc1ccncc1 | – | – | – | – | 1.98% (inactive) | -9.11% (inactive) | inactive | 8.91 µM (active) | inactive | inactive | inactive | inactive | inactive | – | – | inactive | – | –
NC(=O)NO | – | – | – | – | 16% (inactive) | 12.9% (inactive) | inactive | inactive | inactive | inactive | inactive | inactive | inactive | – | – | inactive | – | –
COc1cc2c(c(OC)c1OC)-c1ccc(OC)c(=O)cc1[C@@H](NC(C)=O)CC2 | – | – | – | – | -2.78% (inactive) | 6.74% (inactive) | inactive | inactive | inactive | inactive | inactive | inactive | inactive | – | – | inactive | – | –
COc1ccc(CCN(C)CCCC(C#N)(c2ccc(OC)c(OC)c2)C(C)C)cc1OC (stereo not drawn) | – | 0.794 | 0.393 | 0.327 | 7.01% (inactive) | 8.01% (inactive) | inactive | – | – | inactive | inactive | inactive | inactive | – | – | inactive | – | –
COc1ccccc1OCCNCC(O)COc1cccc2[nH]c3ccccc3c12 (stereo not drawn) | – | 0.499 | 0.302 | 0.158 | – | – | – | 8.91 µM (active) | 8.91 µM (active) | 3.98 µM (active) | – | 12.6 µM (active) | – | – | – | 10 µM (active) | – | –
COc1ccc2[nH]cc(CCNC(C)=O)c2c1 | – | – | – | – | 6.49% (inactive) | 12.1% (inactive) | inactive | inactive | inactive | inactive | inactive | inactive | inactive | – | – | inactive | – | –
